Our source for the growth values is PubChem BioAssay (NCI).

The structures appear in SMILES notation. About 83,000 compounds went through this panel and 20% of them were active in at least one assay; those are over-represented in the sample as a whole.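 Values shown are percent growth following 48 h exposure of cells in 96-well plates to a single concentration of compound; below 10 was considered active.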 Active and inactive are the calls of the source.

This experiment has as its system NCI-H226 lung. The experiment in a line: NCI-60 one-dose screen, 48 h (100 = growth as untreated, 0 = no growth, -100 = all killed). The following applies: 10 µM unless noted.
Take `COc1cc2c(c(OC)c1OC)C(=O)CC(c1cccc(NC(=O)[C@@H](N)CC(C)C)c1)O2` (some centres undefined): the growth is 94.3% (inactive).
For the molecule `CN1CCN(/C(=N\c2sc(-c3ccccc3)nc2-c2ccccc2)c2ccccc2)CC1`, the growth was 96.4% (inactive).
Next, `Cc1ccc(-c2nnc3ccc(N/N=C/c4ccccc4)nn23)cc1`: 98% (inactive); `COc1ccc(C(=O)/C=C/c2ccccc2Br)cc1S(N)(=O)=O`: 21.5% (inactive).
On to `CC1=C(C(=O)OCc2ccccc2)C(c2c(O)cc(O)cc2O)n2c(nc3ccccc32)N1` (centres undefined), for which the growth is 62.2% (inactive).
For the molecule `CCCCc1c(Nn2cnnn2)no[n+]1[O-]`, the growth was 82% (inactive).
For `CC(C)CSc1nc(NCCc2c[nH]c3ccccc23)c(C#N)c(-c2ccc(Cl)cc2)n1`, the growth was 51.3% (inactive).
As to `CN1CCc2c(sc3ncnc(N/N=C/c4ccc(Cl)cc4Cl)c23)C1`, the growth is -59.8% (active).
Next, `N#Cc1c(-c2ccc(Br)cc2)nc2n[nH]c(-c3ccc(Br)cc3)c2c1-c1ccc(F)cc1`: 87.5% (inactive).
The figure for `CC(=O)OC[C@@]1(C)C2CC[C@]3(C)C(CC=C4C5CC(C)(C)CC[C@]5(C(=O)Nc5ccc(F)cc5)CC[C@]43C)[C@@]2(C)C[C@@H](OC(C)=O)[C@@H]1OC(C)=O` (some centres undefined) is 47.7% (inactive); for `NS(=O)(=O)c1ccc(N=Nc2c(O)n(CC(=O)Nc3ccccc3Cl)c3ccccc23)cc1` it is -1.16% (active); for `CCCCNC(=S)Nc1ccc(OCc2nc3ccccc3[nH]2)cc1` it is 102% (inactive).
`Cc1cc2nc3c4ccccc4n(CCCN(C)C)c3nc2cc1C`: the growth is 4.65% (active).
The figure for `COc1cc2c(c(OC)c1OC)C(=O)CC(c1cccc(NC(=O)c3cc(NC(=O)[C@@H](N)CO)ccc3C)c1)O2` (some centres undefined) is 103% (inactive).
